Assay results published in PubChem BioAssay (NCATS).
Activity calls are given as the source filed them. Calls come from the whole dose curve; as a rule, active = well fitted curve in the direction sought with a large enough effect; inconclusive = small, poorly fitted or top-dose-only effect, or another doubt; inactive = no such curve, though single readings can be large or run the other way.

These compounds were tested against Hexokinase-4 (Homo sapiens) + Glucokinase regulatory protein (Homo sapiens) (UniProt P35557+Q14397) (assay: qHTS assay for inhibitors of recombinant human GCK-GKRP interaction: Diaphorase-coupled assay (AID 743205)). Settings: G6PDH/diaphorase resorufin fluorescence; series mostly up to 57.5 µM.
Hexokinase-4 (Homo sapiens) + Glucokinase regulatory protein (Homo sapiens), sequence (P35557 whole entry, looked up): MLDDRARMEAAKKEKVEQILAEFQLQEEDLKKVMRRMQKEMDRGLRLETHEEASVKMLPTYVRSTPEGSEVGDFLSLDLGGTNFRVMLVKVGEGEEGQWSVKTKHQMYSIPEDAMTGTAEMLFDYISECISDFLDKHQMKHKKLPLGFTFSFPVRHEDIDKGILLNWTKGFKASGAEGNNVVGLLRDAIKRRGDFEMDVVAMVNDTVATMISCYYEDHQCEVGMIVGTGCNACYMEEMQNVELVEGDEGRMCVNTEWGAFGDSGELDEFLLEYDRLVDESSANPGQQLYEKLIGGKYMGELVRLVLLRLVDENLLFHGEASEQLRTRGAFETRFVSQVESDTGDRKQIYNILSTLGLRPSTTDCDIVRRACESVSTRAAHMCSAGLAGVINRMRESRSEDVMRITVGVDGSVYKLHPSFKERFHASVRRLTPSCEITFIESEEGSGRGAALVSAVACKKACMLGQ
Hexokinase-4 (Homo sapiens) + Glucokinase regulatory protein (Homo sapiens), sequence (Q14397 whole entry, looked up): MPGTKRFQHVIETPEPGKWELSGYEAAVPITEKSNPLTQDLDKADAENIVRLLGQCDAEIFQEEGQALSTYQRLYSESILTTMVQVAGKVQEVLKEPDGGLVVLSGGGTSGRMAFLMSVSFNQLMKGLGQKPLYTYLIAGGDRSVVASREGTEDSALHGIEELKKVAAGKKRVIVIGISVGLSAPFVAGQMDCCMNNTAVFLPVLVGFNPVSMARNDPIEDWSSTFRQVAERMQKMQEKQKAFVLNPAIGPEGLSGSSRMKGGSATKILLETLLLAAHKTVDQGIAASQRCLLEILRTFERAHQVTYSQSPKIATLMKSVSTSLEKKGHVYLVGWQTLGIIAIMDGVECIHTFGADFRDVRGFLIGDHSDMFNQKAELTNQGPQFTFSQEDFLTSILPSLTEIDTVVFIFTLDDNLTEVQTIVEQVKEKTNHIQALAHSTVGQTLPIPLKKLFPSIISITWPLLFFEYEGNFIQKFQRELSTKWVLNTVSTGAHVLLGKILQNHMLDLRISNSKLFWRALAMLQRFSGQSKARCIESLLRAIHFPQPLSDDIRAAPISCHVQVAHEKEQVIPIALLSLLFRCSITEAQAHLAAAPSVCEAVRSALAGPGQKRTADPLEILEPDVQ
Text: Glucokinase (GCK) is a glucose sensor in hepatocytes and pancreatic beta-cells. Hepatic GCK is regulated by glucokinase regulatory protein (GKRP), which is predominantly localized to the liver. GKRP binds to GCK inhibiting its activity in the fasting state while in the presence of glucose the GKRP is displaced. There is an additional layer of regulation by fructose 1-phosphate and fructose 6-phosphate, which inhibit and enhance the GCK-GKRP interaction, respectively. GCK plays a role in glucose homeostasis and there is an interest in the development of strategies to activate GCK to lower blood glucose levels in type 2 diabetes. To date the majority of effort has focused on direct activation of GCK and the assays developed herein look to activate GCK by inhibiting its binding to GKRP. A compound that inhibits the interaction of GCK with GKRP could be important for the treatment of diabetes and can also be used as a tool compound to further elucidate GCK-GKRP biology. To that end, we have developed a sensitive HTS biochemical assay where in GCK activity is coupled to G6PDH and Diaphorase to interrogate the GCK-GKRP interaction. This assay was screened against a small compound library to look for modulators of activity.
2 uL of substrate (columns 1-48) are dispensed into Greiner, black solid-bottom 1536-well assay plates. Compounds (23 nL) are then transferred via Kalypsys pin tool equipped with 1536-pin array (10 nL slotted pins, V&P Scientific, San Diego, CA). The library compounds are in columns 5-48 and columns 1-4 serve as controls with DMSO in columns 1 and 3 and 26 mM 1:1.5 fold serial of gluckokinase activator (GKA-EMD) in column 2 and 26 mM of the glucokinase activator (GKA-EMD) in column 4. Following addition of compound and a 20 minute incubation, 1 uL of enzyme mix (GST-GCK, FLAG-GKRP and diaphorase) is added to columns 1, 2, 4-48 and 1 uL of no enzyme mix (FLAG-GKRP and diaphorase) is added to column 3 and the fluorescent product resorufin generated from resazurin was monitored on a Viewlux (PerkinElmer, Shelton, CT, USA) with excitation at 525 nm and emission at 590 nm in kinetic mode where the plate was read every minute for 30 minutes. The final concentration of reagents in the reaction are 25 mM Hepes pH 7.6, 25 mM KCl, 2 mM MgCl2, 1.4 mM 2-mercaptoethanol, 0.025% BSA, 0.01% Tween-20, 0.15 mM NADP+, 5 mM glucose, 0.4 mM ATP, 4 U/ml G6PDH, 0.1 mM resazurin, 10 nM GST-GCK, 10 nM FLAG-GKRP, diaphorase (0.1 mg/mL). Data are normalized to DMSO-treated control columns with (maximum signal) and without (minimum signal) enzyme.
In the case of `CNC[C@H](O)c1ccc(O)c(O)c1`, the outcome is reported as “inactive”. With `COc1cc2c(cc1OC)C1CC(=O)C(CC(C)C)CN1CC2` (configuration not stated) the outcome was “inactive”. `Nc1ccn([C@@H]2O[C@H](CO)[C@@H](O)C2O)c(=O)n1` (some centres not stated) was tested, and the outcome was “inactive”. For `O=Nc1c(-c2c(O)[nH]c3cc(Br)ccc23)[nH]c2ccccc12`, the outcome was “inactive”. For `O=C(c1ccccc1)c1ccc2n1CCC2C(=O)O` (configuration not stated), the outcome was “inactive”. In the case of `O=C(O)c1cccnc1Nc1cccc(C(F)(F)F)c1`, the outcome is reported as “inactive”. `CN(C)CCCC1(c2ccc(F)cc2)OCc2cc(C#N)ccc21` (configuration not stated) was tested, and the outcome was “inactive”. With `NCCCCNCCCN` the outcome was “inactive”. With `NNc1nncc2ccccc12` the outcome was “inactive”. In the case of `Nc1nc(OCc2ccccc2)c2[nH]cnc2n1`, the outcome is reported as “inactive”. With `Oc1ccc(-c2nc(-c3ccc(F)cc3)c(-c3ccncc3)[nH]2)cc1` the outcome was “inactive”. `OC(CN1CCN(c2cccc(Cl)c2)CC1)C(c1ccccc1)c1ccccc1` (configuration not stated) was tested, and the outcome was “inactive”. For `CC(=O)O[C@H]1C(=O)[C@@]2(C)C([C@H](OC(=O)c3ccccc3)[C@]3(O)C[C@H](OC(=O)[C@H](O)[C@@H](NC(=O)c4ccccc4)c4ccccc4)C(C)=C1C3(C)C)[C@]1(OC(C)=O)CO[C@@H]1C[C@@H]2O` (some centres not stated), the outcome was “inactive”. `C[C@H](Cc1ccc(O)c(O)c1)[C@@H](C)Cc1ccc(O)c(O)c1` was tested, and the outcome was “inactive”. For `NC(=NCc1ccccc1)NC(=O)c1nc(Cl)c(N)nc1N`, the outcome was “inactive”. With `O=C1c2ccccc2-c2n[nH]c3cccc1c23` the outcome was “inactive”. For `O=c1c(O)c(-c2cc(O)c(O)c(O)c2)oc2cc(O)cc(O)c12`, the outcome was “inactive”. With `O=C1c2c(O)cc(O)cc2OC(c2ccc(O)c(O)c2)C1O` (configuration not stated) the outcome was “inactive”. In the case of `Cc1cccc(C#Cc2ccccc2)n1`, the outcome is reported as “inactive”. With `O=c1ccc2ccc(O)c(O)c2o1` the outcome was “inactive”. For `C[C@@H](N)C1CCC(C(=O)Nc2ccncc2)CC1` (some centres not stated), the outcome was “inactive”. For `CC(=O)N1CCN(c2ccc(OC[C@H]3CO[C@](Cn4ccnc4)(c4ccc(Cl)cc4Cl)O3)cc2)CC1`, the outcome was “inactive”. In the case of `Nc1nc(N)c(N=O)c(OCC2CCCCC2)n1`, the outcome is reported as “inactive”. `Oc1ccc2ccccc2c1SSc1c(O)ccc2ccccc12` was tested, and the outcome was “inactive”. In the case of `O=C(CCc1ccc(O)cc1)c1c(O)cc(O)cc1O`, the outcome is reported as “inactive”. For `Cc1c(OCC(F)(F)F)ccnc1CS(=O)c1nc2ccccc2[nH]1` (configuration not stated), the outcome was “inactive”. For `COc1ccccc1N1CCN(CCN(C(=O)C2CCCCC2)c2ccccn2)CC1`, the outcome was “inactive”. In the case of `O=c1c(O)c(-c2ccc(O)cc2O)oc2cc(O)cc(O)c12`, the outcome is reported as “inactive”. For `CC1(C)C(=O)N(CCN2CCC(C(=O)c3ccc(F)cc3)CC2)c2ccccc21`, the outcome was “inactive”. For `CC(C)c1ccc2c(c1)c(SC(C)(C)C)c(CC(C)(C)C(=O)O)n2Cc1ccc(Cl)cc1`, the outcome was “inactive”. With `COc1ccc2cc([C@H](C)C(=O)O)ccc2c1` the outcome was “inactive”. `O=c1cc(N2CCOCC2)oc2c(-c3ccccc3)cccc12` was tested, and the outcome was “inactive”. `Cc1cc(O)c2c(c1)C(=O)c1cc(O)cc(O)c1C2=O` was tested, and the outcome was “inactive”. With `COc1cc2nc(N3CCN(C(=O)C4CCCO4)CC3)nc(N)c2cc1OC` (configuration not stated) the outcome was “inactive”. For `CCOC(=O)C(C)Oc1cccc2c(=O)n(CC(=O)Nc3ccc4c(c3)OCCO4)ccc12` (configuration not stated), the outcome was “inactive”. For `O=C1NC(=O)C(c2ccccc2[N+](=O)[O-])=C1Nc1ccc(O)c(Cl)c1`, the outcome was “inactive”. For `CC1(C)NC(=O)N(c2ccc([N+](=O)[O-])c(C(F)(F)F)c2)C1=O`, the outcome was “inactive”.
